# Source: PubChem (several laboratories)
# In the library only some 1% were active in any assay of this set; here they are far more common.
# SSB-PriA inh = blocks PriA binding to SSB C-terminal tail; 0.6% of 430,000 active; AlphaScreen SSBct-PriA binding, biotinylated peptide; inhibition, % at 33 µM; AID 1272365; in the data active = inhibition mostly above about 37%, no sharp cut-off; inactive = mostly below about 20%;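 note: plate controls were negative control peptide for no effect and reference peptide for full effect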
# Sa ugtP lethal = growth inhibition of S. aureus ugtP deletion strain. S. aureus RN4220 ugtP deletion, OD600 growth, 16 h. 0.54% of 330,000 active. growth inhibition, % (concentration not given with the values). AID 1259309; in the data active = growth inhibition above about 68%;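 note: plate controls were untreated wells for no effect and antibiotic for full effect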
# RN4220 kill = S. aureus RN4220 growth inhibition; OD600, 16 h; inhibition, % (concentration not given with the values); 0.33% of 330,000 active; AID 1259311; in the data active = inhibition above about 85%;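 note: plate controls were untreated cells for no effect and reference antibiotic for full effect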
# * marks the source's active call; other numbers are inactive results; · = not tested or not shown; ! = not confirmed by another sample.
SMILES,SSB-PriA inh,Sa ugtP lethal,RN4220 kill
CC(C)(C)[C@@H](O)CCNC(=O)Nc1ccccc1,-11,·,·
Cc1cc2nc(NC(=O)c3ccccc3NS(=O)(=O)c3ccc(F)cc3)sc2cc1C,-15,·,·
O=[N+]([O-])c1ccc(N=Nc2ccc(O)cc2O)cc1,6,98*,99*
CC(=NNS(=O)(=O)c1ccc(Cl)cc1)c1ccc(NC(=O)c2ccco2)cc1,5,·,·
COCc1nnc(NC(=O)c2ccc(S(=O)(=O)N3CCOCC3)cc2)o1,-12,-7,-1
Cc1cc(CCNS(=O)(=O)c2ccc(C(F)(F)F)cc2)on1,-2,·,·
COCCNC(=O)Nc1nnc(Cc2ccc(F)cc2)o1,-11,·,·
O=C(/C=C/c1ccco1)NC(=S)Nc1ccccc1,-3,93*,2
CC(C)(C)c1ccc(NC(=O)COC(=O)c2ccc([N+](=O)[O-])s2)cc1,27,100*,83
COc1ccc(C(=O)NC(=S)Nc2ccc(N3CCCC3)cc2)cc1,9,81,5
CN(c1ccccc1)S(=O)(=O)c1ccc(C(=O)Nc2nnc(-c3ccc(F)cc3)o2)cc1,-4,100*,100*
CN1CCN(n2c3c(c(SCC(=O)NCc4ccc5c(c4)OCO5)nc2=O)CCC3)CC1,-15,·,·
COc1ccc(CCNC(=O)c2csc(NC(=O)c3ccccc3)n2)cc1OC,3,·,·
CCn1cc(C(=O)NN)c(=O)c2cc(F)c(N3CCN(C)CC3)cc21,-10,8,2
OC(CNCc1ccccc1)c1ccc(Cl)cc1 (stereo not drawn),-5,-4,1
Cc1ccc(C)c(CSc2ncc(CO)n2CC(=O)NCc2ccc(F)cc2)c1,-8,·,·
Cc1cc(OC2CN(C(=O)c3cnoc3C)C2)cc(=O)o1,-3,·,·
CC1=CC(C)(C)N2C(=O)C(=Nc3ccc(O)cc3)c3cccc1c32,40*,1,7
CCOc1ccccc1C(=O)Nc1nnc(SCc2cccc(F)c2)s1,-6,·,·
CC(=O)NC[C@H]1CC(=O)N(c2ccc(F)cc2)C1,8,·,·
COc1ccc(N2CCN(CCNC(=O)c3ccco3)CC2)cc1,-14,·,·
Cn1c(C(C#N)=C(O)c2cccc(Br)c2)nc2ccccc21,4,·,·
N#CC1=C(N)NC(=S)C(C(N)=O)C12CCCCC2 (stereo not drawn),1,·,·
CCOC(=O)N1CCN(C(=O)CSc2cc(C)nc3c(-c4ccccc4OC)c(C)nn23)CC1,-2,5,0
O=S(=O)(c1cccc2nonc12)N1CCN(c2ccccc2F)CC1,-9,-2,12
SMILES,SSB-PriA inh,Sa ugtP lethal,RN4220 kill
CC(C)COc1ccc(CNC(=S)NCc2ccccc2)cc1,-30,-14,-2
Cn1ccc(C(=O)Nc2nc3c(s2)CCCC3)n1,14,·,·
COc1ccc(-c2c(C)nc(N)nc2-c2ccc(OCc3ccc(F)cc3)cc2O)cc1,1,·,·
CON(C)C(=O)c1cc2n(n1)CCCO2,-10,·,·
O=C(C1=C(O)C(=O)N(Cc2cccnc2)C1c1cccc(Br)c1)c1cccs1 (stereo not drawn),-4,·,·
O=C(Cc1csc(Nc2ccc(F)cc2)n1)NCC1CCCO1 (stereo not drawn),-7,·,·
CS(=O)(=O)Nc1cccc(C2=NN(C(=O)c3ccco3)C(c3ccccc3F)C2)c1 (stereo not drawn),58*,·,·
COCCN1CCCc2ccc(NC(=O)c3cccc(Br)c3)cc21,56*,·,·
CCCCNc1c([N+](=O)[O-])cc(C(=O)O)cc1[N+](=O)[O-],-1,8,9
O=C(NCCCn1ccnc1)C(=O)NCc1ccc(Cl)cc1,-13,9,1
CN(N=Cc1ccc2c(c1)OCO2)c1ccccc1,26,-6,5
Cc1ccc(C(=O)Nc2nc(-c3ccccn3)cs2)s1,47*,2,19
COCCn1c(NS(=O)(=O)c2ccc(C)cc2)c(S(=O)(=O)c2ccc(C)cc2)c2nc3ccccc3nc21,63*,·,·
CCCn1c(=O)c(C(=O)Nc2ccccc2)c(O)c2ccccc21,-15,21,-7
CCC(C)Nc1c([N+](=O)[O-])cc(C(C)(C)C)cc1[N+](=O)[O-] (stereo not drawn),117*,·,·
O=C(c1ccc(N2CCOCC2)c([N+](=O)[O-])c1)N1CCN(c2ccccc2)CC1,-1,·,·
c1ccc(-c2nc3nonc3nc2-c2ccccc2)cc1,26,98*,97*
CCOc1cccc(C=NNC(=S)Nc2ccccc2[N+](=O)[O-])c1O,7,-28,-5
Cc1cc(C)nc(SC2=CS(=O)(=O)c3ccccc32)n1,-11,-2,6
Cc1cccc(C(=O)c2cnc3ccccc3c2-c2ccccc2)c1,-15,88*,-1
COc1cnc(-c2ccccn2)nc1Sc1ccccc1Cl,83*,8,8
O=C(c1cc(=O)c2ccccc2o1)N1CCN(c2ncnc3c2nnn3-c2ccccc2)CC1,-1,·,·
CCOC(=O)C(C)Sc1ncc(OC)c(Sc2ccc(Cl)cc2)n1 (stereo not drawn),-58,66,5
Cc1nc(-n2cccc2)sc1C(=O)N1CCC(c2nn(C)c(=O)n2C2CC2)CC1,-10,·,·
CN(N=Cc1ccc(Cl)cc1)c1ncc(Cl)cc1C(F)(F)F,·,98*,-11
SMILES,SSB-PriA inh,Sa ugtP lethal,RN4220 kill
CCN1C(=O)Cc2cc(NC(=O)OC)ccc21,13,·,·
O=C(Nc1nc(-c2ccccn2)cs1)C(c1ccccc1)c1ccccc1,37,·,·
O=C1OC(c2ccc(O)cc2)(c2ccc(O)cc2)c2ccccc21,-7,0,7
CCOC(=O)N1CCC(Nc2cc(C)nc3c(-c4ccccc4OC)c(C)nn23)CC1,104*,13,3
Cc1cccnc1Nc1nc(-c2ccccc2)cs1,-5,25,-2
O=C(NCCCSc1ccccc1)c1cc(Br)ccc1O,-64,81,83*
Nc1ccc(/C=C/c2ccccc2)cc1,40*,·,·
COCCN(Cc1ccsc1)C(=O)c1cccc(C#N)c1,-2,·,·
CCOc1ccc(S(=O)(=O)NC[C@]2(O)CCc3ccccc3C2)cc1C,10,·,·
CSc1ccc(NC(=O)c2ccc(S(=O)(=O)N(C)C)cc2)nn1,1,·,·
CN(C)C1C(=O)C(C(N)=O)=C(O)[C@@]2(O)C(=O)C3=C(O)c4c(O)ccc(Cl)c4C(O)C3CC12 (stereo partly drawn),·,99*,100*
COc1ccccc1-n1cc(-c2ccccc2)[nH]c1=S,-4,3,6
Cc1cc(C)cc(NC(=O)CN2CCC(C(=O)N3CCc4ccccc43)CC2)c1,-8,·,·
CCOc1ccc2nc(SCc3ccccc3C#N)sc2c1,-5,53,3
CC(=O)OC1CCC2(C=NO)C(=CCC3C4CCC(=O)C4(C)CCC32)C1 (stereo not drawn),-20,5,5
CC(C)S(=O)(=O)c1cccc(C(=O)Nc2nnc(Cc3cccs3)o2)c1,41*,·,·
O=C(CSc1nccn1-c1ccc([N+](=O)[O-])cc1)Nc1ccc(Cl)c(Cl)c1,36*,·,·
CCN1C(=O)/C(=C/c2ccc(O)c(Cl)c2)NC1=S,13,·,·
Cc1cc(=O)[nH]c(-n2nc(C)c(CCC(=O)Nc3ccc(F)c(C(F)(F)F)c3)c2C)n1,-13,·,·
CCOC(=O)N1CCN(Cc2ccccn2)CC1,-6,-1,2
COc1ccc2c(=O)c3c(=O)n(Cc4ccco4)c(-c4ccco4)nc3oc2c1,-8,-18,10
Cc1ccc(C2(c3ccc(C)cc3)CC2C(=O)Nc2ccc([N+](=O)[O-])cc2O)cc1 (stereo not drawn),10,100*,101*
O=C(COc1ccccc1)Nc1nnc(S(=O)(=O)N2CCCCC2)s1,-15,-1,3
CCOc1cc(C=NNC(=O)c2cccc([N+](=O)[O-])c2)ccc1OS(=O)(=O)c1ccccc1,3,99*,59
Cc1cc(C)cc(S(=O)(=O)NCCNC(=O)c2ccc(NC(=O)C3CCCC3)cc2)c1,-7,·,·
